High-throughput results deposited in PubChem by NMMLSC.
Only some compounds are listed: those with a hit (about 2.5% of all), similar ones and a draw of the others.
GRK2 inh = compounds blocking aptamer binding on GRK2 – biochemical, human GRK2, bead flow cytometry, HTS, primary screen | Beta-adrenergic receptor kinase 1 (Homo sapiens), P25098 | FAM-aptamer displacement from GRK2 | inhibition of aptamer binding, % at 10 µM | 330,000 tested, 0.59% active | AID 488847, 2010;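 active means inhibition of aptamer binding above 40%, roughly 3 SD of noise, on plates passing a quality check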;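 further: median bead fluorescence of bound FAM aptamer so fluorescent compounds give negative values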
MEKK2 mut-MEK5 = MEK5 binding signal on mutant MEKK2 PB1, primary screen, biochemical, multiplex bead flow cytometry, Alexa488-MEK5 | Alexa488-MEK5 binding to MEKK2 mutant | percent response, % at 10 µM | 290,000 tested, 0.35% active | AID 1530, 2009; in the data active means percent response above about 24%, passing the limit was not always enough
MEKK3 PB1 HTS = modulators of MEKK3-MEK5 PB1 binding, primary screen, biochemical, wildtype MEKK3, multiplex bead flow cytometry, Alexa488-MEK5. Mitogen-activated protein kinase kinase kinase 3 (Homo sapiens), Q99759. AID 1529, 2009. binding response (% of control), % at 10 µM. bead-based flow cytometry, Alexa488-MEK5 binding to MEKK3; actives lie on both sides; 0 = blocked by unlabeled MEK5, 100 = vehicle. 290,000 tested, 1.4% active;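 active means binding response more than 3 SD above or below the average of its plate-row segment, actives on both sides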;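 further: Alexa488 bead fluorescence after subtracting the streptavidin-only scavenger bead signal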
Target sequence (Q99759 whole entry, looked up): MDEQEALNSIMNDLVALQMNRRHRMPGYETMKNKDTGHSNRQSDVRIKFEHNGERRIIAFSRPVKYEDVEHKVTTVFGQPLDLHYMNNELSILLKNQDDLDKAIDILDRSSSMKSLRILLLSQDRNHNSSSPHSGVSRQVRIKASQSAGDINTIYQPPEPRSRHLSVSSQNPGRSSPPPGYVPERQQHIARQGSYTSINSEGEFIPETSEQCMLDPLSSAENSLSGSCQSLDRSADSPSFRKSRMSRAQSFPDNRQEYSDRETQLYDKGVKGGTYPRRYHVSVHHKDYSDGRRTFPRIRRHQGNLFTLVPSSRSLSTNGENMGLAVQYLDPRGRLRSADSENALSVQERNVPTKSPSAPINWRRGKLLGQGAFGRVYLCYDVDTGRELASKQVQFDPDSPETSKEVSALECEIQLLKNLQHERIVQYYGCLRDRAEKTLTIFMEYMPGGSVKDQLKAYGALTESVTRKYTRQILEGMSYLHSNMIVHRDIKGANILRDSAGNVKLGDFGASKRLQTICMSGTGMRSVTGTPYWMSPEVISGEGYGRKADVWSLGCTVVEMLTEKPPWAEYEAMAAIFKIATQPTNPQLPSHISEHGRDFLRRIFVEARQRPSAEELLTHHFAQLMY
MEKK2 WT-MEK5 = modulators of MEK5 binding to wildtype MEKK2, primary screen, biochemical, multiplex bead flow cytometry, Alexa488-MEK5. Mitogen-activated protein kinase kinase kinase 2 (Homo sapiens), Q9Y2U5. binding response (% of control), % at 10 µM. 290,000 tested, 1.1% active. Alexa488-MEK5 binding to MEKK2 WT; actives lie on both sides; in the data active means binding response below about 67% or above about 130%
GRK2 inh confirm = GRK2 aptamer-displacing inhibitors, retest, confirmation, biochemical, cherry pick 1, bead flow cytometry. aptamer displacement, % at 10 µM. AID 504451, 2011. shares compounds with GRK2 inh. 2,000 tested, 4% active. bead-bound GRK2, FAM-aptamer displacement;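 active means aptamer displacement above 40%, near three times the noise of non-fluorescent compounds, on plates passing quality checks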;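 further: negative values mostly reflect intrinsic compound fluorescence rather than true enhancement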
FAM quench CP1 = aptamer fluorescence quenching in GRK2 counter-screen | shares compounds with GRK2 inh | Carboxyfluorescein RNA aptamer on beads, flow cytometry quenching; stronger effect = lower value | fluorescence response (% of DMSO), % at 10 µM | 2,000 tested, under 10 active | AID 504580;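 active means compounds that quench the bead-bound fluorescent RNA probe, cutting fluorescence to under half of the solvent control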;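 further: counterscreen run without GRK2 so only probe quenching by compound is measured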
GRK2 confirm 2 = GRK2 aptamer-displacing inhibitors, hit retest, confirmation, biochemical, cherry pick 2, bead flow cytometry | shares compounds with GRK2 inh | bead-bound GRK2, FAM-aptamer displacement | inhibition of aptamer binding, % at 10 µM | 360 tested, under 10 active;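 active means inhibition of aptamer binding above 40%, about triple the noise seen with nonglowing compounds, on plates passing quality control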;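 further: negative values mostly come from compounds that fluoresce themselves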
FAM quench CP2 = quenches fluorescent RNA aptamer, GRK2 hit artifact. shares compounds with GRK2 inh. carboxyfluorescein RNA aptamer beads, flow cytometry quenching; stronger effect = lower value. fluorescence response vs DMSO, % at 10 µM. 360 tested, under 10 active;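 active means response vs DMSO under 50%, meaning signal dropped by over half, treated as fluorescence quencher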;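 further: labelled aptamer on streptavidin beads without GRK2 as a quench counter-screen; 100% = bead fluorescence of DMSO wells and lower means quenching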
* hit, by the source's call; · = not tested or not shown.

SMILES	GRK2 inh	MEKK2 mut-MEK5	MEKK3 PB1 HTS	MEKK2 WT-MEK5	GRK2 inh confirm	FAM quench CP1	others
CCc1cccc(C)c1NC(=O)C(c1ccc(O)cc1)N1CCC1=O (stereo not drawn)	1.0	3.0	105.0	105.0	·	·
COc1ccc(N2CCC(CNC(=O)Nc3cccc(OC)c3)C2)cc1 (stereo not drawn)	0.0	2.0	99.0	100.0	·	·
COc1ccc(C2CC(c3ccc(C)cc3)=NN2C(=O)c2ccccc2)cc1 (stereo not drawn)	0.0	-1.0	102.0	95.0	·	·
S=C(Nc1ccccc1)N1CCCCCC1	0.0	3.0	105.0	110.0	·	·
Cc1ccc(S(=O)(=O)/N=C(\c2ccccc2)N(C)S(=O)(=O)c2ccc(C)cc2)cc1	66.0*	3.0	102.0	105.0	-3.4	96.3
CC(C)(C)N(C=C(Cl)Cl)C(=O)NC1CCCCC1	2.0	12.0	104.0	104.0	·	·
CCN(CC(=O)Nc1c(F)cccc1F)C(=O)Cc1ccc2c(c1)OCCO2	1.0	·	·	·	·	·
COc1ccc(-c2cc(C(=O)Nc3cc(OC)cc(C(=O)Nc4cccc(C(F)(F)F)c4)c3)[nH]n2)cc1	0.0	5.0	110.0	106.0	-1.4	97.4
CCOC(=O)C1(Cc2cccc(OC)c2)CCN(Cc2cccn2-c2nccs2)CC1	0.0	1.0	104.0	102.0	·	·
Cc1ccccc1C(=O)NNC(=O)c1cccc([N+](=O)[O-])c1	60.0*	-10.0	100.0	90.0	-3.7	101.2
CC(C(=O)Nc1ccon1)N1C(=O)c2ccccc2S1(=O)=O (stereo not drawn)	95.0*	·	·	·	-1.4	96.2
Cc1cc(C)nc(-n2nc(C)cc2NC(=O)c2cc3ccccc3oc2=O)n1	1.0	·	·	·	·	·
O=C(O)C1(c2ccccc2)CCC(Nc2ccccc2)C1 (stereo not drawn)	2.0	8.0	109.0	109.0	·	·
O=C(COC(=O)c1cc(=O)[nH]c2ccccc12)NC(=O)c1ccccc1	68.0*	·	·	·	-2.9	109.6
CCc1n(CC(O)COCc2ccccc2)c2ccccc2[n+]1C (stereo not drawn)	0.0	-6.0	95.0	95.0	·	·
Cc1ccc(Cn2nc3c4cc(F)ccc4n(Cc4ccc(F)cc4)cc-3c2=O)cc1	·	-2.0	96.0	99.0	·	·
Oc1ccc(C[C@H]2CNCCN2CCc2cc(C(F)(F)F)cc(C(F)(F)F)c2)cc1	44.0*	·	·	·	·	·	GRK2 confirm 2=15.2;FAM quench CP2=101.0
COc1ccc(NC(=O)CSc2nncn2C)c([N+](=O)[O-])c1	51.0*	5.0	103.0	104.0	-1.1	104.2
Cc1nn2c(NCCOCCO)c3c(nc2c1-c1ccccc1)CCCC3	4.0	-5.0	89.0	89.0	·	·
CS(=O)(=O)Oc1ccc2c(c1)O/C(=C\C=C\c1ccccc1)C2=O	49.0*	-12.0	81.0	79.0	-4.8	96.7
CCC1Oc2ccccc2N(CC(=O)NCCCN2CCCCC2C)C1=O (stereo not drawn)	61.0*	5.0	100.0	102.0	-8.8	111.2
COc1ccc([C@@H]2CC=C(C(=O)O)[C@H](c3ccc(Cl)cc3)N2S(=O)(=O)c2ccc(Cl)cc2)cc1	49.0*	·	·	·	-6.4	100.6
COc1ccc(NC(=O)CCS(=O)(=O)c2cccc3nonc23)c(OC)c1	1.0	6.0	102.0	97.0	·	·	GRK2 confirm 2=-6.2;FAM quench CP2=100.0
Cc1ccc(NC(=O)c2ccc3nc[nH]c3c2)cc1C	4.0	10.0	101.0	108.0	·	·
